Unmarked numbers belong to inactive results. Records with an inconclusive call do not appear. Entries that show only a call come without a potency. Calls of active or inactive are those of the source. Unless noted, calls follow the shape of the dose curve; as a rule, active = well fitted curve in the direction sought with a large enough effect; inconclusive = small, poorly fitted or top-dose-only effect, or another doubt; inactive = no such curve, though single readings can be large; an effect the other way counts as inactive or inconclusive.
How the values were obtained:
[1] = AP1 Signaling Pathway (AID 357; active = well fitted curve in either direction with a large enough effect, not every such curve was filed as active;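 also: ME-180 reporter cells stimulated with EGF at its EC50 level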); conditions: ME-180 AP-1-bla reporter, EGF-induced, beta-lactamase ratio, 5 h; at 7.69 µM (top of the series) unless noted
In short: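 AP-1-bla ME-180 cells, Opti-MEM + 0.5% dialyzed FBS, plated overnight 37 °C. Cpd titration + EC50 EGF, 5 h 37 °C. CCF4 2.5 h RT; ex 405, em 460/530 ratio → %activity, AC50.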

[2] = target: Cytochrome P450 1A2 (Homo sapiens) (UniProt P05177); test: p450-cyp1a2 (AID 410; calls by dose curve; also: potency is read from the fitted curve at half-maximal effect)
Cytochrome P450 1A2 (Homo sapiens), sequence (P05177 whole entry, looked up): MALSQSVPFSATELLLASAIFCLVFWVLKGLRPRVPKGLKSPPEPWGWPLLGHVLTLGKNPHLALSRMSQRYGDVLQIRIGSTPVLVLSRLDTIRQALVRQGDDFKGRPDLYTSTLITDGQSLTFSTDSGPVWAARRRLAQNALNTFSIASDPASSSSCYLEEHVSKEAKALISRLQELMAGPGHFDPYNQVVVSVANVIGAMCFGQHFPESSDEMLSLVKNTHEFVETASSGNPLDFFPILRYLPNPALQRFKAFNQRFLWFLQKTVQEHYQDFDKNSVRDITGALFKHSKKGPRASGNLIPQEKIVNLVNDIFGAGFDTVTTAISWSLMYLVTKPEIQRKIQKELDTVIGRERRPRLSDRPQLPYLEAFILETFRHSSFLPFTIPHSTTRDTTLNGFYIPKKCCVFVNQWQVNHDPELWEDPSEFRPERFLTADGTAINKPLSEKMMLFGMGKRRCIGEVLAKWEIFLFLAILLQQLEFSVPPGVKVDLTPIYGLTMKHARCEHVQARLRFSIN
In short: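 Read-out is luminescence from luciferin produced by CYP1A2 demethylation of Luciferin-ME (100uM, at Km). Detection reagent stopped the 60 min NADPH-dependent reaction; signals were normalized to 57 uM furafylline.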

[3] = NFAT Signaling Pathway (AID 444; active = well fitted curve in either direction with a large enough effect, not every such curve was filed as active;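 also: carbachol stimulus at about its EC50 of 1 µM final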); conditions: Jurkat NFAT-bla M1, carbachol, beta-lactamase ratio, 5 h; at 7.69 µM (top of the series) unless noted
In short: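 Read-out: CCF4 FRET ratio (460 nm/530 nm) after 1 h RT dye loading, used for %activity and AC50 from titration series. Cells: Jurkat NFAT-β-lactamase/M1 line, treated with compound plus 1 uM carbachol for 5 h, 37 °C.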

[4] = Stat Signaling Pathway (AID 446; active = well fitted curve in either direction with a large enough effect, not every such curve was filed as active;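 also: ME-180 cervical cancer cells given 40 pM IL-6 alongside compound; SIE-controlled beta-lactamase reporter measured as 460/530 nm FRET emission ratio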); conditions: ME-180 (cervical carcinoma) SIE beta-lactamase reporter, IL-6 stimulated, 5 h; at 7.69 µM (top of the series) unless noted
In short: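 FRET read-out (405 nm excitation, 460/530 nm emission) of a beta-lactamase reporter under a STAT-inducible element in ME-180 cervical carcinoma cells. Cells with compound receive 40 pM IL-6 for 5 h. Values are normalised to AC90 stimulation and AC90 JAK-inhibitor controls.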

[5] = target: Glucocorticoid receptor (Homo sapiens) (UniProt P04150); test: GR-GFP Redistribution (AID 450;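 active = compounds whose dose series gives a full or clear partial fitted curve of increased nuclear translocation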; also: potency is read from the fitted curve at half-maximal effect); conditions: U2OS GR-GFP nuclear translocation, laser cytometry, 2 h
Glucocorticoid receptor (Homo sapiens), sequence (P04150 whole entry, looked up, the tested form may be a part): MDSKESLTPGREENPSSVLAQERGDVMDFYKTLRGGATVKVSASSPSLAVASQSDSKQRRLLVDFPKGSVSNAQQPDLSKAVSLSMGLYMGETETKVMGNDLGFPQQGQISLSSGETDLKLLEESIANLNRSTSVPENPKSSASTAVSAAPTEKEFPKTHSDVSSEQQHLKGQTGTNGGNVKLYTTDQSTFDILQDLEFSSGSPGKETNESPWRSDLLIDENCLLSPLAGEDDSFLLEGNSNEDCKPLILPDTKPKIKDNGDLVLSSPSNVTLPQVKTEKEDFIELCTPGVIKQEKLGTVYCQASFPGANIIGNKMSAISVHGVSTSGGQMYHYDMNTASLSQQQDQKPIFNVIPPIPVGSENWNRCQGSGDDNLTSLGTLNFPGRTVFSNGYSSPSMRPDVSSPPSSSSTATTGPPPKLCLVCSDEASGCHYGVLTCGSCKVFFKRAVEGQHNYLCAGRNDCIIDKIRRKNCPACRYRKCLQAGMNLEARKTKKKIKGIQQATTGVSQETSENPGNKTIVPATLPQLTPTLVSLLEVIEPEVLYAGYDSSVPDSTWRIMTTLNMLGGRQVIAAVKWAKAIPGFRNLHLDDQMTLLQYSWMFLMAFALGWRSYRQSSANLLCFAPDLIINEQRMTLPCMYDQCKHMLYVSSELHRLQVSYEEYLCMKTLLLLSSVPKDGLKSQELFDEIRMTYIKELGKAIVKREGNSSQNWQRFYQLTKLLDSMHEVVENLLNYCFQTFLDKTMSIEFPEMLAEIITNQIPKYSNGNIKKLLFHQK

[6] = target: Glucocorticoid receptor (Homo sapiens) (UniProt P04150); test: GR-EFC Redistribution (AID 451; calls by dose curve; also: potency is read from the fitted curve at half-maximal effect); conditions: CHO-K1 GR-EFC translocation, beta-gal luminescence, 2 h
In short: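 Translocation of GR-ED fusion to nuclear EA restores b-gal, read by luminescence after 1 h room-temperature detection. Engineered CHO-K1 biosensor cells, 1,000/well, exposed 2 h at 37 C to titrations up to 46 uM final.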

[7] = target: Mitogen-activated protein kinase 10 (Mus musculus) (UniProt Q61831); test: JNK3 AlphaScreen Assay (AID 530; active = well fitted curve in either direction with a large enough effect, not every such curve was filed as active;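 also: kinase came from lysate of stimulated human HepG2 cells; signal reports phosphorylation of biotinylated GST-cJun 1-79 at Ser73 with 10 µM ATP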)
In short: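 Kinase buffer: 20 mM Tris-HCl pH 7.6, 10 mM MgCl2, 1 mM DTT, 0.1 mM Na3VO4, 0.01% Tween-20; ATP 10 uM. Substrate biotin-GST-cJun(1-79), enzyme from activated HepG2 lysates. Detection by Ser73 phospho-antibody AlphaScreen.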

[8] = target: 3',5'-cyclic-AMP phosphodiesterase 4B (Homo sapiens) (UniProt Q07343); test: qHTS Assay for Inhibitors of PDE-IV (AID 607; active = well fitted activation curve with a large enough effect in the main read-out, with a control signal flat, not every such curve was filed as active)
3',5'-cyclic-AMP phosphodiesterase 4B (Homo sapiens), sequence (Q07343 whole entry, looked up): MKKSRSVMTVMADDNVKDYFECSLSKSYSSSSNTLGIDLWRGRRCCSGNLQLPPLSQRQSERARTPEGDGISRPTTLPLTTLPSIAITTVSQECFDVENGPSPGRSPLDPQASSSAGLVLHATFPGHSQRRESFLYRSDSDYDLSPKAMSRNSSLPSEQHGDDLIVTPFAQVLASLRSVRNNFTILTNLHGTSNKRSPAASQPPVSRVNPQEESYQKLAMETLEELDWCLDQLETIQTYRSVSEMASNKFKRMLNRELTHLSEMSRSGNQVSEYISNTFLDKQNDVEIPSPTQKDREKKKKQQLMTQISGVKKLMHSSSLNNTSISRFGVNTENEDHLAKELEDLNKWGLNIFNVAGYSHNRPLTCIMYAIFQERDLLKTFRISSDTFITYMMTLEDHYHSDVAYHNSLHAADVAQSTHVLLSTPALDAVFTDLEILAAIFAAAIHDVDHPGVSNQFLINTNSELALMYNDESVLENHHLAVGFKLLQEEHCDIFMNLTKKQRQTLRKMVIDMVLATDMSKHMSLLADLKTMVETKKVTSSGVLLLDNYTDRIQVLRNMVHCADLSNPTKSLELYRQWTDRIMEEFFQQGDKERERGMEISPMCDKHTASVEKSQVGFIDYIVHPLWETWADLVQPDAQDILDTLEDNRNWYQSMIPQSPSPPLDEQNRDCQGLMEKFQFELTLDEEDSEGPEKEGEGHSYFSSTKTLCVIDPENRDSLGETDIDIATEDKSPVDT
In short: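 Cell-based read-out of cAMP via a modified cyclic nucleotide-gated channel and membrane potential dye (535/590 nm) in HEK293 cells expressing PDE4 endogenously. Compounds tested up to 22.9 uM final; 100 uM RO 20-1724 reference.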

[9] = target: Cytochrome P450 3A4 (Homo sapiens) (UniProt P08684); test: qHTS Assay for Activators of Cytochrome P450 3A4 (AID 885); also: nearly all actives have a fitted effect of over 65% in size
Cytochrome P450 3A4 (Homo sapiens), sequence (P08684 whole entry, looked up): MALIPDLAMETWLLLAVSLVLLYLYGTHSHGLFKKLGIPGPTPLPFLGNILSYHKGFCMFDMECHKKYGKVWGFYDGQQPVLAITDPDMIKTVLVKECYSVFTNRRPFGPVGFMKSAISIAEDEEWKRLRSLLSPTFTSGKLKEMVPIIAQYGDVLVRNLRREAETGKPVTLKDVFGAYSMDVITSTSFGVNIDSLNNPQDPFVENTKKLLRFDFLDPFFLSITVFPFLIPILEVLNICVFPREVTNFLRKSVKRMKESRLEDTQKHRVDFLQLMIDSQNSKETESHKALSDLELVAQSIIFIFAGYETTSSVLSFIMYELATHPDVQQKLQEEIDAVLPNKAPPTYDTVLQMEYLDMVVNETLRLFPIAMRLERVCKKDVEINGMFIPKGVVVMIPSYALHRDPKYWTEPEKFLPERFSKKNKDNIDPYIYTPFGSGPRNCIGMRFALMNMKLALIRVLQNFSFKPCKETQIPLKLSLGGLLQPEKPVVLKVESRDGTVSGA
In short: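 Luminescent readout of luciferin formed from 25 uM Luciferin-PPXE (KM level) by 20 nM CYP3A4 in 200 mM KPO4, with 60 min NADPH-driven reaction at room temperature after 10 min compound exposure. Ketoconazole (57 uM) defined 100% inhibition.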

[10] = target: Muscarinic acetylcholine receptor M1 (Rattus norvegicus) (UniProt P08482); test: qHTS Assay for Antagonists of Acetylcholine Muscarinic M1 Receptor: Measurement of IP-One Response (AID 944); also: nearly all actives have a fitted effect of over 75% in size
Muscarinic acetylcholine receptor M1 (Rattus norvegicus), sequence (P08482 whole entry, looked up): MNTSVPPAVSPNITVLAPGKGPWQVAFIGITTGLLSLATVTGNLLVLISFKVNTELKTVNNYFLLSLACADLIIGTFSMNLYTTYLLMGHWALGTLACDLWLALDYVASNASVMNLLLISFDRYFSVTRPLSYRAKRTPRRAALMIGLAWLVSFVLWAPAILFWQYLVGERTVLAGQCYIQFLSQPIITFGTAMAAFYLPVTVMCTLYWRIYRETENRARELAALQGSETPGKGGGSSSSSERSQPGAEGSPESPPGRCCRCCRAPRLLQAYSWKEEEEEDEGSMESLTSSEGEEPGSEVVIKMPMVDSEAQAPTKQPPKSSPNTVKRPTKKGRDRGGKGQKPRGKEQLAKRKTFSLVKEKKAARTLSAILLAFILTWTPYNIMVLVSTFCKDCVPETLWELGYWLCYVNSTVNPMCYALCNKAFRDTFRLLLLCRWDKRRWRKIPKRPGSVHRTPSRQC
In short: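 Antagonism was measured as loss of carbachol-driven (EC80) IP1 accumulation in CHO cells carrying rat M1, using a homogeneous IP-One TR-FRET kit read at 620 and 665 nm.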

[11] = target: Pyruvate kinase (Leishmania mexicana) (UniProt Q27686); test: qHTS Validation Assay for Inhibitors of Leishmania Mexicana Pyruvate Kinase (AID 945)
Pyruvate kinase (Leishmania mexicana), sequence (Q27686 2-499 E452W): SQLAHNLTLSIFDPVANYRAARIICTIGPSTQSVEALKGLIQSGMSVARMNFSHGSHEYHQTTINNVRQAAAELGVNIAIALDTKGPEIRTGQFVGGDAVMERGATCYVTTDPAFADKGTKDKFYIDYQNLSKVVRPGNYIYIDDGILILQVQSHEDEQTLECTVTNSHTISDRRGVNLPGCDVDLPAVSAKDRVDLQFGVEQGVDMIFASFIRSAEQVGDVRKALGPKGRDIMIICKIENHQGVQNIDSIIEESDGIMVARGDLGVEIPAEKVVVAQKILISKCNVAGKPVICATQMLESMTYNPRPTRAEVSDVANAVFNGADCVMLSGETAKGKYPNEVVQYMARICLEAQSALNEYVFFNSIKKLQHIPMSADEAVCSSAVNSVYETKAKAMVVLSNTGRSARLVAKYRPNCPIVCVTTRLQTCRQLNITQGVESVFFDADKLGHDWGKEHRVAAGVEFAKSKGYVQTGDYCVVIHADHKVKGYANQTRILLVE
In short: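 Eight-point qHTS titrations in triplicate, data normalized to DMSO neutral control. Reaction: 0.2 nM LmPYK E451W mutant, 0.5 mM PEP, 0.1 mM ADP, 7 mM MgCl2, pH 7.2, one hour at room temperature; luminescent ATP detection.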

[12] = target: Pyruvate kinase PKM (Homo sapiens) (UniProt P14618); test: qHTS Assay for Activators of Human Muscle Pyruvate Kinase (AID 954; active = well fitted curve in the direction sought with a large enough effect, not every such curve was filed as active)
Pyruvate kinase PKM (Homo sapiens), sequence (P14618 whole entry, looked up): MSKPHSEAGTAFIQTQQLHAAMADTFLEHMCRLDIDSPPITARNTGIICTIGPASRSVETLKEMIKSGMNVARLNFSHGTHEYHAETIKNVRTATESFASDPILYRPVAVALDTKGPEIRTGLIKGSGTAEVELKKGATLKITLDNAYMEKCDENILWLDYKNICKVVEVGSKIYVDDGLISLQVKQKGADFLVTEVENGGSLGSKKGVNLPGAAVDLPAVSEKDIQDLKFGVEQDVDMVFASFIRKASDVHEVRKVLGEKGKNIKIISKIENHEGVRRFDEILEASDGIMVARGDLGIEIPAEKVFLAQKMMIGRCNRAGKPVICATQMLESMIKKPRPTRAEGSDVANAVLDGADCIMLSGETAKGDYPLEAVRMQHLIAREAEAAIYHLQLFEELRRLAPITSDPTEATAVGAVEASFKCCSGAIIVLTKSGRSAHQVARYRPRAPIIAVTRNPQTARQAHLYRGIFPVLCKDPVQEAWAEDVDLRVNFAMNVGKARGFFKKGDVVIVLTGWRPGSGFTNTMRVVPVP
In short: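 ATP production by PKM2 detected via luciferase luminescence after 1 h room-temperature reaction (0.1 nM enzyme, PEP at Km 0.5 mM, ADP 0.1 mM, pH 7.2 imidazole buffer). Inhibition scaled to no-enzyme control; activation referenced to 0.3 nM enzyme wells.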

[13] = target: Alpha-galactosidase A (Homo sapiens) (UniProt P06280); test: Counterscreen for Glucocerebrosidase Inhibitors: qHTS Assay for Human alpha-Galactosidase at pH 4.5 (AID 992)
Alpha-galactosidase A (Homo sapiens), sequence (P06280 whole entry, looked up): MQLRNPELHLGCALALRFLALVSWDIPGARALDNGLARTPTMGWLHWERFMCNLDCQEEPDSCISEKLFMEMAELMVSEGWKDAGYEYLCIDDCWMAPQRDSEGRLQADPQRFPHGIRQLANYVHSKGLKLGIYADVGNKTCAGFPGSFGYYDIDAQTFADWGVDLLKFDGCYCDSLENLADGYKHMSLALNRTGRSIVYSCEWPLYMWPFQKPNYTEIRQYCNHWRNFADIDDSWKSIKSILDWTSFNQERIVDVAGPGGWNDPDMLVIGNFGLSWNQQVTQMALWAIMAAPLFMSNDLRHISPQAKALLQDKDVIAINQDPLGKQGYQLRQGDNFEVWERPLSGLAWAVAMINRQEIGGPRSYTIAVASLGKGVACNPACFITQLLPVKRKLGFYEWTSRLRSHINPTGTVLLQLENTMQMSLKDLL
In short: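 Fluorogenic 1536-well qHTS at pH 4.5 (citrate, Tween-20): 2 nM enzyme, 80 uM 4-MU-alpha-galactoside, 20 min room temperature, NaOH/glycine stop. Titration 0.7 nM to 77 uM, data normalized to no-enzyme and full-activity controls, Hill-fitted AC50.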

[14] = target: alpha-glucosidase (Oryza sativa, rice) (UniProt Q653V4); test: Counterscreen for Glucocerebrosidase Inhibitors: qHTS Assay for Rice alpha-Glucosidase at pH 5.0 (AID 997)
In short: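 Endpoint fluorogenic assay at pH 5.0: compounds (0.7 nM to 77 uM) titrated against 4 nM rice enzyme and 400 uM 4-MU-alpha-glucoside for 20 min at room temperature; NaOH/glycine stop, read ex 365/em 440 nm, Hill-fitted AC50.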

[15] = qHTS Assay for Identification of Small Molecule Antagonists for NFkB Signaling Pathway (AID 895; active = well fitted inhibition curve with a large enough effect in the signal ratio, with a control signal flat, not every such curve was filed as active; the % refers to the signal ratio; also: potency is read from the fitted curve at half-maximal effect)
In short: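 Beta-lactamase reporter read-out (460 and 530 nm emission ratio, 405 nm excitation, 2 hrs substrate loading RT) after 5 hr stimulation with 10 pM TNF alpha in compound-treated NFkB-bla ME-180 cells in low-serum medium.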

[16] = qHTS Assay for Identification of Small Molecule Agonists for Thrombopoietin (TPO) Signaling Pathway (AID 917)
In short: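 First, Ba/F3 cells with human TPO receptor were held overnight without IL-3. Next, compounds and TPO (26 pM final) were added. After 24 hrs at 37 C, luciferase detection reagent was added and luminescence measured following 10 min at room temperature.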

[17] = target: Muscarinic acetylcholine receptor M1 (Rattus norvegicus) (UniProt P08482); test: qHTS Assay for Antagonists of Acetylcholine Muscarinic M1 Receptor: Kinetic Measurement of Intracellular Calcium Response (AID 943);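 also: Fluo-4 calcium signal as peak divided by basal fluorescence over 4 min; nearly all actives have a fitted effect of over 75% in size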
In short: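 Quantitative HTS in CHO-M1 (rat receptor) cells: 10 min compound exposure ahead of 100 nM carbachol, Fluo-4 fluorescence followed 4 min, value expressed as peak-to-basal ratio.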

[18] = target: Guanine nucleotide-binding protein G(i) subunit alpha-1 (Homo sapiens) (UniProt P63096); test: qHTS Assay for Inhibitors of RGS12 GoLoco Motif Activity (Green Fluorophore) (AID 879);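 also: negative values mean loss of peptide binding seen as reduced polarization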
Guanine nucleotide-binding protein G(i) subunit alpha-1 (Homo sapiens), sequence (P63096 whole entry, looked up): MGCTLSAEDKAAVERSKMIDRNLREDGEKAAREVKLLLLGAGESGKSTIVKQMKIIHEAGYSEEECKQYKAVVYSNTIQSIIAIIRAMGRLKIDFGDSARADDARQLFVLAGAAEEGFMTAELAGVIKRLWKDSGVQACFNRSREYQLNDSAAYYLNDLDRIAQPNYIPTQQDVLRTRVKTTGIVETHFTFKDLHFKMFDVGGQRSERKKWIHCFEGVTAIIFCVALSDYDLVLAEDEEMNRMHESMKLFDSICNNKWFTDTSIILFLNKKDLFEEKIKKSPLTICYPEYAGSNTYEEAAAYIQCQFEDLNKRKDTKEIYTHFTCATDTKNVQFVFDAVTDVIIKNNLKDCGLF
In short: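 A drop in FITC polarization marked displacement of the FITC-tagged RGS12 GoLoco peptide (10 nM) from Gαi1 (50 nM). Compounds were incubated 10 min at room temperature in Tris pH 7.5 buffer containing 150 mM NaCl, 0.1 mM GDP and 0.05% NP40; unlabeled peptide titration served as control.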

[19] = target: Cytochrome P450 2D6 (Homo sapiens) (UniProt P10635); test: qHTS Assay for Inhibitors and Substrates of Cytochrome P450 2D6 (AID 891); also: potency is read from the fitted curve at half-maximal effect; nearly all actives have a fitted effect of over 60% in size
In short: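 Luminescent read-out of luciferin formed by 5 nM human CYP2D6 demethylating 30 uM Luciferin-ME EGE (Km level) over 60 min at room temperature after NADPH regeneration addition. Data normalized to full inhibition by 1.43 uM quinidine.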

| Structure (SMILES) | activity change, negative = inhibition [1] | Potency [2] | activity change, negative = inhibition [3] | activity, negative = inhibition [4] | Potency [5] [µM] | Potency [6] [µM] | Potency [7] | Potency [8] | Potency [9] | Potency [10] | outcome [11] | outcome [12] | outcome [13] | Potency [14] | Potency [15] | outcome [16] | Potency [17] | outcome [18] | activity change, negative = inhibition [2] | Potency [19] |
| --- | --- | --- | --- | --- | --- | --- | --- | --- | --- | --- | --- | --- | --- | --- | --- | --- | --- | --- | --- | --- |
| Cc1cccc(C)c1OC[C@@H](N)C(C)C | 9.48% [at 38 µM] | 12.6 µM (active) | 4.41% [at 38 µM] | 4.92% [at 38 µM] | > 46 | > 46 | inactive | inactive | inactive | inactive | inactive | inactive | inactive | inactive | – | – | – | – | – | – |
| C[C@H]1CN(S(=O)(=O)c2cccc3cnccc23)CCN1 | -12.4% [at 38 µM] | inactive | 1.25% [at 38 µM] | 2.7% [at 38 µM] | > 46 | > 46 | inactive | inactive | – | inactive | inactive | inactive | inactive | inactive | 2.82 µM (active) | inactive | inactive | – | – | – |
| CC1(C)CCC(NC(=O)[C@H](N)CCC(=O)O)CC1 | 5.34% [at 38 µM] | inactive | 2.47% [at 38 µM] | -7.41% [at 38 µM] | > 46 | > 46 | – | inactive | – | inactive | inactive | inactive | inactive | inactive | inactive | inactive | inactive | inactive | – | – |
| NC[C@H](O)C1CCCCCCC1 | 3.98% [at 38 µM] | inactive | 4.63% [at 38 µM] | 14.7% [at 38 µM] | > 46 | > 46 | inactive | inactive | – | inactive | inactive | inactive | inactive | inactive | – | inactive | inactive | – | – | – |
| O=C(Oc1ccc2c(c1)CN(Cc1ccccc1)CO2)c1ccccc1 | 10.8% | – | 13.3% | 2.87% | > 46 | > 9.22 | inactive | inactive | inactive | – | – | – | – | – | – | – | – | – | -14.3% [at 2.29 µM] | 501 nM (active) |
